Source: PubChem (several laboratories)
Sampled rows, rich in hits. Any-hit rate of the full collection: about 21%.
CYP2C19 inh – blockers of cytochrome P450 2C19 activity – biochemical, luminescence, ADME assay, primary screen; AID 778, 2007; CYP2C19 Supersomes, luciferin-H EGE luminescence, 30 min; 21% of 96,000 active; P33261; inhibition, % at 5 µM;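 active means CYP2C19 inhibition above a set limit at 5 µM in the primary screen, cut at about 50% in these data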;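 further: plate controls were negative control wells for no effect and 2.5 mM tranylcypromine positive control for full effect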
Target sequence (P33261 whole entry, looked up): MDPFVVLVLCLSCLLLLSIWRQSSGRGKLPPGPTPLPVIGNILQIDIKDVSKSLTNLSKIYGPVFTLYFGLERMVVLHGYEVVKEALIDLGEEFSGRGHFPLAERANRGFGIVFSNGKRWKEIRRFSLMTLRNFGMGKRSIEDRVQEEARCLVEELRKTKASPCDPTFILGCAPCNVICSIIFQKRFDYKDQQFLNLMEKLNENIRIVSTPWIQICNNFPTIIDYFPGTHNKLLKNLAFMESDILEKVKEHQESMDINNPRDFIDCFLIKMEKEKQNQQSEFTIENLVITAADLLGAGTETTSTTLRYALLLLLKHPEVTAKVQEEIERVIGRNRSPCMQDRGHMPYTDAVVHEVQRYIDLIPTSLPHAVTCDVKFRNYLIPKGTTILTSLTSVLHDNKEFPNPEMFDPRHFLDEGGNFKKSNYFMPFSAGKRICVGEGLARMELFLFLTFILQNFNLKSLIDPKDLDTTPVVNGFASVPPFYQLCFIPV
MRP resist rev – reversal of MRP1-mediated doxorubicin resistance, primary screen, H69AR cells, doxorubicin co-treatment | H69AR cells + 2 uM doxorubicin, CellTiter-Glo, 72 h | differential viability (reversal), % at 10 µM | 0.04% of 85,000 active;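 active means viability drop by adding the cancer drug above about 55%, with treated viability meeting a 40% cutoff, limit read from the data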;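 further: viability without doxorubicin minus viability with 2 µM doxorubicin for each compound; larger differential means the compound sensitizes cells more to doxorubicin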
MRP1 act – H69AR viability gain despite doxorubicin, primary screen, MRP-1 activator project, H69AR cells, CellTiter-Glo; AID 799, 2007; viability rescue; 0.61% of 140,000 active; viability increase, % at 10 µM;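 active means viability gain under doxorubicin at or above a set limit, the compound median plus 3 SD, cut at about 4.7% in these data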;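 further: MRP-1 overexpressing cells given doxorubicin 25 µM after compound pretreatment; 18-22 h compound pretreatment then 72 h with doxorubicin before readout; 0% = doxorubicin-only wells and 100% = vehicle-treated cells without doxorubicin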
CYP2C19 act – human CYP2C19 activators, primary screen, biochemical, luminescence | recombinant CYP2C19, luciferin-H EGE luminescence; active compounds read high; 0 = fully inhibited enzyme, 1 = untreated enzyme | activation factor at 5 µM | 96,000 tested, under 10 active;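 active means activation factor of at least 2 at 5 µM in the primary screen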;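 further: 0 = wells with 2.5 mM tranylcypromine and 1 = vehicle-only wells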
CYP2C9 activ – human CYP2C9 activators, primary screen, biochemical, luminescence; Cytochrome P450 2C9 (Homo sapiens), P11712; recombinant CYP2C9, luciferin-H conversion; active compounds read high; factor 1 = untreated enzyme, 0 = blocked; activation factor at 5 µM; 1.4% of 96,000 active; AID 1024, 2008;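 active means activation factor of 2 or more for CYP2C9 at a 5 µM dose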;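 further: 0 = sulfaphenazole-blocked wells and 1 = vehicle-only wells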
CYP2C9 inhib – blockers of cytochrome P450 2C9 activity – biochemical, luminescence, ADME assay, primary screen; CYP2C9 Supersomes, luciferin-H conversion; inhibition, % at 5 µM; 20% of 96,000 active;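 active means blocking of liver enzyme CYP2C9 beyond about 50% at 5 µM, limit read from the data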
Active calls of the source: *; / = no result given.

SMILES | CYP2C19 inh | MRP resist rev | MRP1 act | CYP2C19 act | CYP2C9 activ | CYP2C9 inhib
Cc1ccc(Nc2n[nH]c(C)c2[N+](=O)[O-])cc1C | / | / | -0.7 | / | / | /
O=C(NCc1ccc(Cl)cc1)c1ccc(COCC(F)(F)F)o1 | 51.4* | 5.6 | 1.4 | 0.5 | 0.7 | 30.8
Cc1ccc(-c2csc3nnc(SCC(=O)Nc4cccc(C)n4)n23)cc1 | 57.3* | 1.9 | -2.2 | 0.4 | 0.5 | 53.2*
COc1ccc(Cl)cc1N(CC(=O)NC(C(C)C)C(C)C)S(C)(=O)=O | / | / | -1.5 | / | / | /
CC(C)CC(C(=O)Nc1oc(-c2ccccc2)c(-c2ccccc2)c1C#N)N1C(=O)c2ccccc2C1=O (stereo not drawn) | / | 7.8 | 1.0 | / | / | /
Cc1cccc(C(=O)Nc2nc(C)c(C(=O)Nc3ccc4c(c3)CCC4)s2)c1 | 23.5 | / | -5.0 | 0.8 | 0.4 | 57.7*
Cc1csc2nc(CNS(=O)(=O)c3ccc4c(c3)CCCC4)cn12 | 54.3* | 0.7 | -0.6 | 0.5 | 2* | -103.1
CC1(C)CC2c3cccc(C(=O)O)c3C(=O)N2c2c1ccc1ccccc21 (stereo not drawn) | / | / | -4.1 | / | / | /
CCOC(=O)c1c(-c2ccc(C)o2)csc1N | 58.8* | -2.0 | -1.9 | 0.4 | 0.7 | 28.9
O=C(Nc1ccsc1C(=O)NC1CCCCC1)c1ccccc1 | -5.5 | / | 0.3 | 1.1 | 0.9 | 9.9
Fc1ccc(OCc2nn3cnnc3s2)cc1 | 79.1* | -4.1 | -0.6 | 0.2 | 1 | 0.3
CC(=O)N1CCN(CCN=CC2=C(O)CC(c3cccs3)CC2=O)CC1 (stereo not drawn) | -3.6 | 27.4 | 1.3 | 1 | 1.2 | -15.3
CC(=O)Oc1c(C(=O)c2nnc(C)o2)c(=O)n(C)c2ccccc12 | / | / | 3.9 | / | / | /
Cc1ccc(C(=O)CN(C(=O)c2ccc(Cl)c(Cl)c2)N2C(=O)C3C4C=CC(C4)C3C2=O)cc1 (stereo not drawn) | 78.7* | / | -0.5 | 0.2 | 0.1 | 92.9*
COc1ccc(C2C(C#N)=C(N)N(c3sc4c(c3C#N)CCCC4)C3=C2C(=O)CC(C)(C)C3)cc1OC (stereo not drawn) | 62.3* | / | -1.8 | 0.4 | 0.1 | 86.4*
CCOc1ccccc1CN(CCc1ccc2c(c1)OCO2)Cc1ccccn1 | 98.2* | -9.6 | -4.9 | 0 | 0.4 | 57.8*
CC(C)CNC(=O)CCCc1c[nH]c2ccccc12 | 63.3* | -3.4 | -3.5 | 0.4 | 2.1* | -113.6
C=CCn1c(O)c(N=Nc2nc3ccccc3c(=O)n2-c2ccccc2)c2ccccc21 | / | / | -3.5 | / | / | /
CC(N1CCOC1=O)S(=O)(=O)c1ccccc1 (stereo not drawn) | -2.5 | -5.5 | 0.2 | 1 | 1 | -1.2
O=C(Nc1ncc(C(F)(F)F)cc1Cl)C1COc2ccccc2O1 (stereo not drawn) | 80.1* | 0.0 | -0.6 | 0.2 | 0.8 | 20.7
C1=CC2CC1CC2CNCc1ccco1 (stereo not drawn) | 9.6 | 18.5 | -1.7 | 0.9 | 1.1 | -6.6
CCOC(=O)c1c(N2C(=O)C3C4C=CC(O4)C3C2=O)sc2c1CCCC2 (stereo not drawn) | 18.2 | 7.5 | -4.2 | 0.8 | 0.9 | 14.4
Cn1nnc2cc(C(=O)NC3CCCCC3)ccc21 | 2.5 | -22.7 | -0.6 | 1 | 1 | -3.8
O=C(NCc1cccs1)C1CCCN(S(=O)(=O)c2cccs2)C1 (stereo not drawn) | 22.3 | 9.7 | 0.4 | 0.8 | 0.3 | 72.4*
Cn1cc(CNC(=O)C23CC4CC(CC(C4)C2)C3)cn1 | / | -1.0 | -0.9 | / | / | /
SMILES | CYP2C19 inh | MRP resist rev | MRP1 act | CYP2C19 act | CYP2C9 activ | CYP2C9 inhib
COc1cc(C(=O)N2c3ccccc3CC2C)cc(OC)c1OC (stereo not drawn) | 24.6 | -32.9 | -1.9 | 0.8 | 0.8 | 22.8
O=Cc1c(C(=O)O)n(CC(=O)O)c2ccccc12 | / | / | 1.5 | / | / | /
COc1ccc(Br)cc1C(=O)Nc1ccccc1-c1ccccc1 | 31.3 | / | -1.6 | 0.7 | 0.8 | 16.9
COC(=O)c1cccc(NC(=O)c2nn(C(C)C)c(=O)c3ccccc23)c1 | 7.1 | / | -0.8 | 0.9 | 0.6 | 39.0
Cc1cc(OCC(=O)NCc2nc(-c3ccccc3)no2)c(C)cc1Br | -3.3 | -5.3 | 0.1 | 1 | 0.9 | 11.1
Cc1nn(Cc2ccccc2)c2sc(C(=O)N3CCN(Cc4ccc5c(c4)OCO5)CC3)cc12 | 39.3 | -6.0 | -5.2 | 0.6 | 0.3 | 66.7*
COc1cccc(CN(CC(=O)NC2CCCC2)C(=O)CCC(=O)Nc2cc(C)on2)c1 | 50.6* | / | -0.8 | 0.5 | 0.2 | 78.0*
Cc1ccc(OCc2nnc(SCC(=O)Nc3cccc4ccccc34)n2-c2ccccc2)cc1 | / | -18.9 | 6.3* | / | / | /
Nc1ccc2nc(-c3ccccc3)sc2c1 | 71.6* | -0.3 | -1.9 | 0.3 | 0.5 | 50.8*
COc1cccc(CN(C)CC(=O)NCc2ccccc2Cl)c1 | / | / | -2.0 | / | / | /
CCOC(=O)c1cc2sccc2n1CC(=O)Nc1ccc(OC)c(OC)c1 | 87.4* | 4.9 | -0.1 | 0.1 | 0.5 | 45.8
O=C1c2ccccc2C(=O)N1CCc1nc(-c2ccncc2)no1 | 97.2* | -15.4 | 1.8 | 0 | 0.3 | 72.4*
CC(=O)N=c1sc(C(C)(C)C)c(C)n1C | 14.9 | -6.5 | 0.0 | 0.9 | 1.7 | -65.2
Cc1nc(CNS(=O)(=O)c2ccc3c(c2)OCCO3)cs1 | 86.6* | -2.7 | 1.5 | 0.1 | 1.2 | -22.8
CC12CC(NC(=O)N1c1cccc(C(=O)N3CCN(c4ccccc4F)CC3)c1)c1ccccc1O2 (stereo not drawn) | 43.9 | -5.2 | 1.1 | 0.6 | 0.2 | 79.2*
O=C(CSc1nccn1Cc1ccccc1)NCc1ccccc1 | 88.7* | 18.2 | 0.1 | 0.1 | 0.4 | 56.5*
COc1cccc(C2C(C(C)=O)=C(O)C(=O)N2Cc2ccco2)c1 (stereo not drawn) | 8.8 | 15.8 | -1.8 | 0.9 | 0.9 | 9.7
CCN(c1ccccc1)S(=O)(=O)c1cc(C(=O)Oc2ccc3c(C)cc(=O)oc3c2)ccc1C | / | / | -3.4 | / | / | /
C=CCn1c(-c2cccn(Cc3ccc(Cl)cc3Cl)c2=O)n[nH]c1=S | 80.2* | / | -3.7 | 0.2 | 0.9 | 5.8
CCCOC(=O)CSC1=C(C#N)C(c2ccccc2Cl)CC(=O)N1 (stereo not drawn) | 94.9* | -3.8 | -0.5 | 0.1 | 0 | 95.6*
CCOc1ccccc1C1C(C#N)=C(SCC(=O)OC)NC(=O)C1C(=O)OC (stereo not drawn) | 70.1* | 1.5 | -0.5 | 0.3 | 0.7 | 25.9
CCOC(=O)c1c(NC(=O)CSc2nc3c(c(=O)n(C)c(=O)n3C)n2CC)sc(C)c1C | 51.5* | 0.3 | / | 0.5 | 0.1 | 90.3*
Nn1c(=O)c2ccccc2n2c(SCc3ccc(C(F)(F)F)cc3)nnc12 | 42.3 | / | 2.0 | 0.6 | 0.5 | 50.1*
O=C(Cn1nc(-c2ccc(Cl)cc2)ccc1=O)NCc1ccc2c(c1)OCO2 | 52.4* | / | -3.0 | 0.5 | 0.2 | 76.9*
O=C(Nc1ccccc1C(=O)O)c1ccccc1 | 4.8 | -0.8 | -0.5 | 1 | 0.6 | 37.9
CC(C)(C)c1nnc2sc(SCC(=O)N3CCCc4ccccc43)nn2c1=O | 71.2* | 5.9 | -2.4 | 0.3 | 0.6 | 41.2
